Experimental data taken from PubChem BioAssay.
The source made the active and inactive calls.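 How the source made its calls, unless noted: active means fluorescence slope after compound addition differing from the mean of all screened samples at 99.7% confidence, in either direction; inactive means the rest.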

Key:
[1] = inhibitors of TNFa-induced NFkB p65 translocation, primary screen, imaging, HUVEC, MLSMR starter and 10KST1 sets (AID 438;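 active means inhibition above 20% together with a positive visual image hit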;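 further: compound added about 3h40 before a 20 min TNFalpha stimulation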;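 on inhibition: signal is the nuclear over cytoplasmic p65 intensity ratio per well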); conditions: HUVEC TNFa-induced p65 nuclear translocation; cell count: measured here: nuclei count (cytotoxicity indicator), at 2.08 µM; inhibition: at 2 µM, stronger effect = higher value, 0% TNFa-plus-vehicle, 100% no-TNFa wells
[2] = inhibitors of mutant huntingtin aggregation, primary screen, imaging, exon1htt(103Q)mCFP cells, high-content imaging (AID 483;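 active means visual image review flags a hit and inhibition of aggregation exceeds 20%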;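 further: compound exposure lasted 3 days before fixation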;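 on nuclei count: percent of the per-plate median nuclei count of sample wells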); conditions: exon1htt(103Q)mCFP cell line, aggregate imaging, at 2 µM; inhibition of aggregation: stronger effect = higher value; nuclei count: measured here: cell count, toxicity
[3] = inhibitors of E-selectin induction by TNFa, primary screen, imaging, HUVEC, immunofluorescence, MLSMR starter and 10KST1 sets (AID 487;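 active means visually confirmed hit in the image check and inhibition above 20%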;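 on inhibition: signal is fraction of cell area covered by stained E-selectin grains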;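 on nuclei count: 100% = median nuclei count of all wells on the same plate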); conditions: HUVEC TNFalpha-induced E-selectin immunofluorescence imaging, at 2 µM; inhibition: stronger effect = higher value; nuclei count: measured here: cell number, toxicity
[4] = target: Voltage-gated potassium channel subunit beta-2 (Rattus norvegicus) (UniProt P62483); experiment: KvBeta enzyme negative modulators, primary screen, biochemical, NADPH fluorescence (AID 622;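 active means fluorescence slope higher than the sample average by over 3 SD, cut at about -0.22 in these data, passing the limit was not always enough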;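 further: slope of raw intensity against log time taken from 70 to 1610 s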); conditions: recombinant KvBeta, 4-cyanobenzaldehyde reduction, at 10 µM, stronger effect = higher value
Sequence of Voltage-gated potassium channel subunit beta-2 (Rattus norvegicus) (P62483 whole entry, looked up): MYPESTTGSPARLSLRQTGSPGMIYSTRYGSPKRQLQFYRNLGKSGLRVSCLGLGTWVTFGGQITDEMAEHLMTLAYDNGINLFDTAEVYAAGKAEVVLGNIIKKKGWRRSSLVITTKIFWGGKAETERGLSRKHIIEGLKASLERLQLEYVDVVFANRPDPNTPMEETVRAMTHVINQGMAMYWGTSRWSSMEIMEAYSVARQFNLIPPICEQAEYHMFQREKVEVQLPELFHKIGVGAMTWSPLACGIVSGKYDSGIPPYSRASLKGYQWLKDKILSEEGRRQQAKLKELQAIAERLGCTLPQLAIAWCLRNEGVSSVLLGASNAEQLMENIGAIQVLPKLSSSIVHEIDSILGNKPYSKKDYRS

[5] = target: Voltage-gated potassium channel subunit beta-2 (Rattus norvegicus) (UniProt P62483); experiment: KvBeta positive modulators, primary screen, biochemical, NADPH fluorescence (AID 623;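 active means NADPH fluorescence slope more negative than the mean of all samples by about 3 SD, 99.7% confidence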;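 further: fluorescence intensity change per second fitted from 20 to 320 s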); conditions: Recombinant KvBeta, NADPH fluorescence decrease slope, 10 min; at 10 µM; stronger effect = lower value
[6] = target: Alpha-2C adrenergic receptor (Homo sapiens) (UniProt P18825); experiment: modulators of alpha2C/GIRK thallium flux, primary screen, cell-based, HEK293 alpha2C/GIRK1/2 (AID 624); conditions: thallium flux BTC fluorescence, at 10 µM, actives lie on both sides;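 further: slope of fluorescence ratio to pre-addition baseline per second over 15 to 24 s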
Sequence of Alpha-2C adrenergic receptor (Homo sapiens) (P18825 whole entry, looked up): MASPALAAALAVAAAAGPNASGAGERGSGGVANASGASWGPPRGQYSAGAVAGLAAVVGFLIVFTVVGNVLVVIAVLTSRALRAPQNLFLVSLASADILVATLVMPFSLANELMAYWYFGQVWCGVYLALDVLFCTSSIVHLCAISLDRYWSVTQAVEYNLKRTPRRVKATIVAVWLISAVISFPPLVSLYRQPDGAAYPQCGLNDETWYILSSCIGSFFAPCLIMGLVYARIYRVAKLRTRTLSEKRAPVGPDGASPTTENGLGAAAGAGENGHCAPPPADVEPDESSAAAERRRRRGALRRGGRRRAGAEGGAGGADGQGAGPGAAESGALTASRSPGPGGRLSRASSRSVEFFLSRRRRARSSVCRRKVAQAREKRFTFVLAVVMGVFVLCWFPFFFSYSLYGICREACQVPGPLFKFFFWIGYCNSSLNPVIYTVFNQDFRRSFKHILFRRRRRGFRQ

[7] = inhibitors of Sendai virus-induced IRF3 signaling, primary screen, TLR/RLR signaling modifier project, cell-based, Sendai virus stimulus, luciferase, 10K MLSCN set (AID 602276;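 active means inhibition at or above 50% at 10 µM; inactive means inhibition below 50%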;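 further: firefly luciferase from ISG56 promoter only with Renilla not read in this screen; 0% = Sendai virus plus DMSO and 100% = medium plus DMSO without virus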); conditions: HEK293 RL24 IRF3 luciferase reporter, at 10 µM, stronger effect = higher value
[8] = inhibitors of poly I:C-induced TLR3 signaling, primary screen, cell-based, poly I:C stimulus, luciferase, 10K MLSCN set (AID 602277;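 active means inhibition of the reporter signal at or above 50%; inactive means inhibition below 50%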); conditions: HEK293-TLR3 RL24 IRF3 luciferase reporter, at 10 µM, stronger effect = higher value

Row | SMILES | cell count [1] | inhibition [1] | inhibition of aggregation [2] | nuclei count [2] | inhibition [3] | nuclei count [3] | fluorescence slope [4] | NADPH fluorescence slope [5] | slope [6] | inhibition [7] | inhibition [8]
1 | COc1ccc(OC)c(C(=O)c2ccc(C(=O)O)cc2)c1 | 415 | 10.6% (inactive) | -5.3% (inactive) | 100% | -71.4% (inactive) | 110% | -0.508 (inactive) | -2.9e-05 (inactive) | 0.00489 (inactive) | 16.7% (inactive) | 18.4% (inactive)
2 | COc1ccccc1C(=O)Nc1ccc(N2CCN(Cc3ccccc3)CC2)cc1 | 690 | 12% (inactive) | 23.2% (inactive) | 95.9% | 19.4% (inactive) | 97% | -0.611 (inactive) | -1.3e-06 (inactive) | 0.00369 (inactive) | 9.6% (inactive) | -11% (inactive)
3 | CCOc1ccccc1N(CC(=O)N1CCCCCC1)S(C)(=O)=O | 358 | -10% (inactive) | -1.2% (inactive) | 117% | -83.5% (inactive) | 117% | -0.447 (inactive) | -1.3e-05 (inactive) | 0.00598 (inactive) | 9.48% (inactive) | 19.4% (inactive)
4 | Cc1ccc(C)c2[nH]c(=O)c(CCNC(=O)c3ccc(S(=O)(=O)N(C)C)cc3)cc12 | 596 | 4.3% (inactive) | 15% (inactive) | 125% | -14% (inactive) | 116% | -0.557 (inactive) | -4e-05 (inactive) | 0.00528 (inactive) | 3.79% (inactive) | 22.8% (inactive)
5 | O=C(CCNS(=O)(=O)c1ccc(Br)s1)N1CCCCC1 | 380 | 0.3% (inactive) | -2% (inactive) | 99.9% | -86.3% (inactive) | 106% | -0.494 (inactive) | -3.4e-05 (inactive) | 0.00623 (inactive) | -0.525% (inactive) | 7.37% (inactive)
6 | Cc1ccc(C)c2[nH]c(=O)c(CCNC(=O)c3ccc(Br)o3)cc12 | 327 | -9.8% (inactive) | 14.1% (inactive) | 87% | 23.8% (inactive) | 97.7% | -0.481 (inactive) | -0.000268 (inactive) | 0.00492 (inactive) | -1.8% (inactive) | -1.41% (inactive)
7 | CN1CCN(c2nc3c(c(=O)[nH]c(=O)n3C)n2CCOc2ccccc2)CC1 | 311 | 6.2% (inactive) | 0.9% (inactive) | 108% | -45.8% (inactive) | 116% | -0.489 (inactive) | -4.3e-05 (inactive) | 0.00596 (inactive) | 3.18% (inactive) | 27.3% (inactive)
8 | CC(C)(C)c1ccc(OCC(=O)O)cc1 | 567 | 3.1% (inactive) | 11.7% (inactive) | 98% | -36% (inactive) | 96.2% | -0.599 (inactive) | -3.9e-05 (inactive) | 0.00377 (inactive) | 7.32% (inactive) | 11.4% (inactive)
9 | O=C(c1ccc(Cl)cc1)N1CCCOC1 | 784 | -9.7% (inactive) | -49% (inactive) | 99.2% | -84.3% (inactive) | 111% | -0.32 (inactive) | -4.9e-05 (inactive) | 0.00521 (inactive) | 10.5% (inactive) | 18.6% (inactive)
10 | COC(=O)C1=C(N)OC2=C(C(=O)CCC2)C1c1cccs1 (stereo not drawn) | 491 | 3.2% (inactive) | 27.3% (inactive) | 52% | 44.1% (inactive) | 103% | -0.49 (inactive) | -3.8e-05 (inactive) | 0.00743 (inactive) | 2.58% (inactive) | 21.7% (inactive)
11 | CCCS(=O)(=O)C(=C1Nc2ccccc2N1)S(=O)(=O)CCC | 543 | -7% (inactive) | -18.7% (inactive) | 119% | 0.5% (inactive) | 75.9% | -0.63 (inactive) | -4.3e-05 (inactive) | 0.00495 (inactive) | 12.1% (inactive) | 15.8% (inactive)
12 | COC(=O)C1CCN(C(=O)CN2C(=O)NC(CCc3ccccc3)C2=O)CC1 (stereo not drawn) | 552 | -9.6% (inactive) | -7.5% (inactive) | 95.7% | -16.4% (inactive) | 110% | -0.542 (inactive) | -2.6e-05 (inactive) | 0.00516 (inactive) | -17.8% (inactive) | -13.6% (inactive)
13 | Cc1ccc(Cn2c(=O)c3ccccc3n3c(CCC(=O)O)nnc23)cc1 | 681 | -13.4% (inactive) | -2.1% (inactive) | 90% | -55.9% (inactive) | 116% | -0.554 (inactive) | 1.7e-05 (inactive) | 0.00669 (inactive) | 0.88% (inactive) | 12.6% (inactive)
14 | COc1ccccc1OCc1ccc(C(=O)Nc2ccncc2)o1 | 729 | -7.3% (inactive) | -9.4% (inactive) | 83.1% | -69% (inactive) | 120% | -0.508 (inactive) | -5.2e-05 (inactive) | 0.00528 (inactive) | 8.87% (inactive) | -20.1% (inactive)
15 | COc1ccc(S(=O)(=O)NCC(c2cccnc2)N2CCN(C)CC2)cc1C (stereo not drawn) | 600 | -1.8% (inactive) | -1.7% (inactive) | 84.8% | 2% (inactive) | 105% | -0.586 (inactive) | -1.6e-05 (inactive) | 0.00609 (inactive) | 4.66% (inactive) | 29.1% (inactive)
16 | COc1ccc(NC(=O)c2oc3ccc(S(=O)(=O)N4CCC5(CC4)OCCO5)cc3c2C)cc1 | 209 | -4.4% (inactive) | 10% (inactive) | 83.1% | -77.8% (inactive) | 121% | -0.447 (inactive) | 4.2e-05 (inactive) | 0.00642 (inactive) | 3.21% (inactive) | 10.5% (inactive)
17 | CC(C)COc1ccc(-c2nnn(CC(=O)N3CCCC3)n2)cc1 | 473 | -5.5% (inactive) | -13.3% (inactive) | 106% | 19.6% (inactive) | 109% | -0.564 (inactive) | -5.5e-05 (inactive) | 0.00381 (inactive) | -2.78% (inactive) | -17.8% (inactive)
18 | O=C(O)c1cccc(COCC(F)(F)C(F)F)c1 | 714 | -9% (inactive) | 17.2% (inactive) | 101% | -16.8% (inactive) | 102% | -0.497 (inactive) | -4.4e-05 (inactive) | 0.00506 (inactive) | 5.99% (inactive) | 5.49% (inactive)
19 | Cc1ccc(S(=O)(=O)N2CCCC(C(=O)NC3=NCCS3)C2)cc1 (stereo not drawn) | 306 | 7.4% (inactive) | -0.7% (inactive) | 111% | -27.5% (inactive) | 106% | -0.601 (inactive) | -3.9e-05 (inactive) | 0.00373 (inactive) | 14.7% (inactive) | 13.5% (inactive)
20 | COc1ccccc1-c1cc(C(=O)Nc2cc(C)nn2-c2ccccc2)no1 | 478 | -9.3% (inactive) | -24.6% (inactive) | 111% | 4.5% (inactive) | 109% | -0.381 (inactive) | -2e-05 (inactive) | 0.00489 (inactive) | -1.99% (inactive) | 16% (inactive)
21 | CCOc1ccc(N(CC(=O)NC2CCCC2)S(=O)(=O)c2c(C)[nH]c(=O)[nH]c2=O)cc1 | 552 | 14% (inactive) | 15.7% (inactive) | 107% | -159% (inactive) | 132% | -0.518 (inactive) | -5.9e-05 (inactive) | 0.00723 (inactive) | 4.96% (inactive) | 15.6% (inactive)
22 | Cc1cc(NS(=O)(=O)c2ccc(NC(=O)COc3ccc(Cl)cc3)cc2)no1 | 361 | 0.4% (inactive) | -9.7% (inactive) | 118% | -54.3% (inactive) | 122% | -0.292 (inactive) | -6.7e-05 (inactive) | 0.00576 (inactive) | 13% (inactive) | 19.8% (inactive)
23 | O=C(NCCN1CCCCCC1)c1ccc(N2CCCC2=O)cc1 | 561 | -4.7% (inactive) | 23.6% (inactive) | 84.5% | 60.4% (inactive) | 24.3% | -0.406 (inactive) | -4.1e-05 (inactive) | 0.00534 (inactive) | 16.9% (inactive) | 17.9% (inactive)
24 | O=c1cc(CN2CCN(c3ccc(F)cc3)CC2)nc2sccn12 | 280 | 3.4% (inactive) | 19.5% (inactive) | 95% | -8.5% (inactive) | 109% | -0.477 (inactive) | 2.3e-05 (inactive) | 0.00346 (inactive) | -6.74% (inactive) | 0.252% (inactive)
25 | CC(=O)NCc1cccc(CNC(C)=O)n1 | 652 | 9.2% (inactive) | -29% (inactive) | 109% | -92.7% (inactive) | 101% | -0.432 (inactive) | -2.5e-05 (inactive) | 0.00626 (inactive) | 12% (inactive) | 14.4% (inactive)
26 | CCCc1cc(C(=O)Nc2sc(C)c(C)c2C(=O)OCC)no1 | 856 | 2.3% (inactive) | 2.1% (inactive) | 126% | -79.7% (inactive) | 114% | -0.229 (inactive) | -5.5e-06 (inactive) | 0.00716 (inactive) | 8.68% (inactive) | 31.8% (inactive)
27 | Nc1nc(CSc2nc3ccccc3[nH]2)nc(N2CCOCC2)n1 | 675 | -17.6% (inactive) | -0.7% (inactive) | 87.9% | -51% (inactive) | 111% | -0.449 (inactive) | -3.7e-05 (inactive) | 0.00382 (inactive) | 3.37% (inactive) | 18.9% (inactive)
28 | O=C1CCN(C(=O)c2ccccc2)C2CCCCC12 (stereo not drawn) | 511 | -8.7% (inactive) | 4.4% (inactive) | 41.3% | 19.1% (inactive) | 81.9% | -0.408 (inactive) | 1.6e-05 (inactive) | 0.00412 (inactive) | -7.18% (inactive) | 15.9% (inactive)
